Test results taken from PubChem BioAssay (NCATS).
Values joined by “and” are separate entries in the source; they are usually repeats but may differ in a detail not shown here. Identical values can stand only once. Values without a mark were called inactive. Records with an inconclusive call do not appear. Entries that show only a call come without a potency. Active and inactive are the calls of the source. Calls come from the whole dose curve; as a rule, active = well fitted curve in the direction sought with a large enough effect; inconclusive = small, poorly fitted or top-dose-only effect, or another doubt; inactive = no such curve, though single readings can be large; an effect the other way counts as inactive or inconclusive.

Key:
[1] = tested on: Zika virus NS2B-NS3 protease (unlinked complex); test: Primary screen GU Rhodamine qHTS for Zika virus inhibitors: Unlinked NS2B-NS3 protease assay (AID 1347159); note: nearly all actives have a fitted effect of over 60% in size; note: potency is the fitted concentration of half-maximal effect
Outline: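 Percent inhibition derives from the 15-min fluorescence change (ex 480, em 540 nm), normalized to no-enzyme and no-inhibitor wells. Reactions contained 25 nM NS2B-NS3 complex and 1.5 microM substrate in 10 mM Tris-HCl pH 8.0.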

[2] = tested on: Zika virus NS2B-NS3 protease (linked construct); test: Primary screen NINDS Rhodamine qHTS for Zika virus inhibitors (AID 1347160); note: nearly all actives have a fitted effect of over 55% in size; note: potency is the fitted concentration of half-maximal effect
Outline: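 In 10 mM Tris-HCl pH 8.0 containing 0.01% Tween 20, linked NS2B-NS3 protease (25 nM final) is exposed to test compounds for 15 min. Cleavage of 1.5 microM Rhodamine110 substrate is tracked by fluorescence over 15 min.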

[3] = biological target: Calcium and integrin-binding protein 1 (Homo sapiens) (UniProt Q99828); test: Primary qHTS for Identification of Calcium Integrin Binding Protein 1 (CIB1) Competitor (AID 1508620);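 note: GST tagged CIB1 binding a fluorescein labelled alphaIIb integrin peptide tracer; top concentration of the series differs between compounds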
Outline: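 Fluorescence polarization competition: CIB1-GST (1 uM final) preincubated with compound 15 min at room temperature, then FITC-labeled alphaIIb peptide (100 nM final) added for another 15 min. Polarization read at Ex 480/Em 540.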

[4] = Primary qHTS for inhibitors of nuclear receptor binding SET domain protein 2 (NSD2) in an isogenic RCH-ACV NSD2 p.E1099K mutant (9B) (AID 1645876); note: nearly all actives have a fitted effect of over 70% in size; note: potency is the fitted concentration of half-maximal effect
[5] = Primary qHTS for inhibitors of nuclear receptor binding SET domain protein 2 (NSD2) in an RCH-ACV wild type WT cells (2C) (AID 1645877); note: nearly all actives have a fitted effect of over 70% in size; note: potency is the fitted concentration of half-maximal effect
[6] = biological target: Glutathione peroxidase 1 (Homo sapiens) (UniProt P07203); test: Primary qHTS Assay for Inhibitors of Recombinant Selenoprotein Glutathione Peroxidase 1 (GPX1) (AID 1845191); note: nearly all actives have a fitted effect of over 65% in size
Outline: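 Recombinant GPX1 (10 nM final) was preincubated with compound for 30 min at room temperature, then reacted with 1 mM GSH, 0.5 mM CHP, 0.5 mM NADPH and 100 nM glutathione reductase; NADPH fluorescence (340/450 nm) was read at 0 and 15 min.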

[7] = biological target: Phospholipid hydroperoxide glutathione peroxidase GPX4 (Homo sapiens) (UniProt P36969); test: Primary qHTS Assay for Inhibitors of Recombinant Selenoprotein Glutathione Peroxidase 4 (GPX4) (AID 1845192); settings: outcome: dose series up to 50 µM unless noted; note: nearly all actives have a fitted effect of over 65% in size
Outline: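 GR-coupled readout: 100 nM GR, 1 mM GSH, 0.5 mM NADPH; NADPH fluorescence (ex 340/em 450 nm) read at t=0 and after 15 min RT. GPX4 200 nM, preincubated 30 min with compound; substrate 0.5 mM CHP.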

[8] = biological target: Luciferin 4-monooxygenase (Photinus pyralis) (UniProt P08659); test: Primary firefly luciferase (FLuc) qHTS assay for identification of artifact compounds. (AID 1845220); note: nearly all actives have a fitted effect of over 60% in size
Outline: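 qHTS, 15 min compound preincubation with substrate (10 uM luciferin, 10 uM ATP) at RT, then 10 nM FLuc; 5 min; luminescence; % inhibition vs no-enzyme/DMSO controls, 4-parameter Hill fit.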

[9] = tested on: Nanoluciferase (engineered Oplophorus gracilirostris luciferase); test: Primary Nanoluciferase (NLuc) qHTS assay for identification of artifact compounds. (AID 1845222)
Outline: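 Luminescence read-out of secreted NLuc in S16 cell conditioned medium (1:55); compounds tested with 15 min RT preincubation, then Nano-Glo substrate 1:100, 5 min. % inhibition vs no-enzyme and DMSO controls, 4-parameter Hill fit.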

[10] = Primary redox qHTS assay for identification of artifact compounds. (AID 1845223)
Outline: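 Amplex Red (25 uM) and HRP (250 mU/mL) in HBSS, with compounds for 15 min, then 250 uM DTT for 30 min, room temperature, dark. Fluorescence 525/598 nm read; normalized to DMSO and 10 uM DA3003; Hill fit.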

[11] = tested on: CASKI; test: Primary qHTS to identify gynecologic anti-cancer compounds using libraries of approved drugs and bioactive compounds (AID 1345084); settings: Gynecologic cancer cell panel viability, ATPlite luminescence, 48 h; series mostly up to 57.5 µM; note: nearly all actives have a fitted effect of over 55% in size; note: potency is the fitted concentration of half-maximal effect
Outline: (§1)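 Cytotoxicity screen measuring ATP content by luciferase luminescence. Each compound is applied at five concentrations for 48 h at 37 C with 5% CO2.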

[12] = tested on: JEG-3; test: as above; settings: Gynecologic cancer cell panel viability, ATPlite luminescence, 48 h; series mostly up to 57.5 µM
Outline: as §1

[13] = tested on: OV90; test: as above; settings: Gynecologic cancer cell panel viability, ATPlite luminescence, 48 h; series mostly up to 57.5 µM
Outline: as §1

[14] = tested on: PA-1; test: as above; settings: Gynecologic cancer cell panel viability, ATPlite luminescence, 48 h; series mostly up to 57.5 µM
Outline: as §1

[15] = tested on: Es-2; test: as above; settings: Gynecologic cancer cell panel viability, ATPlite luminescence, 48 h; series mostly up to 57.5 µM
Outline: as §1

[16] = tested on: C33A; test: as above; settings: Gynecologic cancer cell panel viability, ATPlite luminescence, 48 h; series mostly up to 57.5 µM
Outline: as §1

[17] = tested on: HeLa; test: as above; settings: Gynecologic cancer cell panel viability, ATPlite luminescence, 48 h; series mostly up to 57.5 µM
Outline: as §1

[18] = tested on: Hek293T; test: as above; settings: Gynecologic cancer cell panel viability, ATPlite luminescence, 48 h, control line for the selectivity index; series mostly up to 57.5 µM
Outline: as §1

[19] = tested on: Tov-21-G; test: as above; settings: Gynecologic cancer cell panel viability, ATPlite luminescence, 48 h; series mostly up to 57.5 µM
Outline: as §1

[20] = tested on: Tov112D; test: as above; settings: Gynecologic cancer cell panel viability, ATPlite luminescence, 48 h; series mostly up to 57.5 µM
Outline: as §1

Glutathione peroxidase 1 (Homo sapiens), sequence (P07203 whole entry, looked up): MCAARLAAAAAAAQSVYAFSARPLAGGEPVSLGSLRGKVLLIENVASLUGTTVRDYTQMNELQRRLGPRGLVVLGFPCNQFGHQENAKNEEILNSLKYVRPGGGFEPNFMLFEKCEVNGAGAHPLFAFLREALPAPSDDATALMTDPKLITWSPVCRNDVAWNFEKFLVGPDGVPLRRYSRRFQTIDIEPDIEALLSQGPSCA
Calcium and integrin-binding protein 1 (Homo sapiens), sequence (Q99828 whole entry, looked up): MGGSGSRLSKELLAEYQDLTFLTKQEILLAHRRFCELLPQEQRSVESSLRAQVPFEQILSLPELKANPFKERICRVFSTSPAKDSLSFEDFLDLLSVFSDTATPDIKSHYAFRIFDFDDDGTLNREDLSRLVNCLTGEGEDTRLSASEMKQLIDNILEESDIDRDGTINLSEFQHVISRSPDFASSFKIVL
Phospholipid hydroperoxide glutathione peroxidase GPX4 (Homo sapiens), sequence (P36969 whole entry, looked up): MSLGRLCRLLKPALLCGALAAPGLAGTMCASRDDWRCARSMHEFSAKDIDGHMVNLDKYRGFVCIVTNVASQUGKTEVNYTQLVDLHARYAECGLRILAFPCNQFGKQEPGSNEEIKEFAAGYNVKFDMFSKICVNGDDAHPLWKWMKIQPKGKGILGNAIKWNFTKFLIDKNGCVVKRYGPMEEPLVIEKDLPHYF

Question: For `C=CC(=O)N1CCN(C(=O)c2cc(-c3cc(Cl)ccc3Cl)c(Cl)cc2OC)CC1`, which Potency [1] is on record?
Answer: inactive

Question: And the Potency [2]?
Answer: inactive

Question: And the outcome [3]?
Answer: inactive

Question: And the Potency [4]?
Answer: 11.5 µM (active)

Question: And the Potency [5]?
Answer: 8.17 µM (active)

Question: What about the Potency [6] of the same compound?
Answer: inactive

Question: What about the Potency [7] of the same compound?
Answer: inactive

Question: What about the Potency [8] of the same compound?
Answer: inactive

Question: And the Potency [9]?
Answer: inactive

Question: And the Potency [10]?
Answer: inactive

Question: And the Potency [11]?
Answer: inactive

Question: What about the Potency [12] of the same compound?
Answer: inactive

Question: And the Potency [13]?
Answer: inactive

Question: What about the Potency [14] of the same compound?
Answer: inactive

Question: With `CN(CC(=O)N(Cc1ccc(C2CCCCC2)cc1)c1ccc(C(=O)O)cc1)S(=O)(=O)c1c(F)c(F)c(F)c(F)c1F` as the compound, how does the Potency [1] read?
Answer: 2.51 µM (active)

Question: What about the Potency [2] of the same compound?
Answer: 2.82 µM (active)

Question: And the outcome [3]?
Answer: inactive

Question: What about the Potency [4] of the same compound?
Answer: 7.28 µM (active)

Question: What about the Potency [5] of the same compound?
Answer: 4.59 µM (active)

Question: And the Potency [6]?
Answer: inactive

Question: What about the Potency [7] of the same compound?
Answer: inactive

Question: What about the Potency [8] of the same compound?
Answer: inactive

Question: What about the Potency [9] of the same compound?
Answer: inactive

Question: What about the Potency [10] of the same compound?
Answer: inactive

Question: And the Potency [15]?
Answer: inactive

Question: What about the Potency [12] of the same compound?
Answer: 25.1 µM (active)

Question: With `Cc1cc(C)c(NC(=O)N(Cc2ccc3c(c2)Cc2ccccc2-3)C2CCCCCC2)c(C)c1` as the compound, how does the Potency [2] read?
Answer: inactive

Question: What about the outcome [3] of the same compound?
Answer: inactive

Question: What about the Potency [4] of the same compound?
Answer: inactive

Question: And the Potency [5]?
Answer: inactive

Question: What about the Potency [6] of the same compound?
Answer: inactive

Question: And the Potency [7]?
Answer: inactive

Question: What about the Potency [8] of the same compound?
Answer: inactive

Question: And the Potency [9]?
Answer: inactive

Question: What about the Potency [10] of the same compound?
Answer: inactive

Question: What about the Potency [16] of the same compound?
Answer: inactive

Question: And the Potency [11]?
Answer: inactive

Question: And the Potency [15]?
Answer: inactive

Question: What about the Potency [17] of the same compound?
Answer: inactive

Question: What about the Potency [18] of the same compound?
Answer: inactive

Question: What about the Potency [12] of the same compound?
Answer: inactive

Question: What about the Potency [13] of the same compound?
Answer: inactive

Question: And the Potency [14]?
Answer: inactive

Question: And the Potency [19]?
Answer: inactive

Question: And the Potency [20]?
Answer: inactive

Question: What does the source list for `CC(=O)N[C@@H](CC(=O)O)C(=O)N[C@@H](CCC(=O)O)C(=O)N[C@H](C(=O)N[C@@H](CC(=O)O)C(=O)Nc1ccc2c(C)cc(=O)oc2c1)C(C)C`?
Answer: Potency [1]: inactive; Potency [2]: inactive; Potency [4]: 5.78 µM (active); Potency [5]: 5.15 µM (active); Potency [7]: inactive; Potency [8]: inactive; Potency [9]: inactive; Potency [17]: inactive; Potency [18]: inactive; Potency [12]: inactive; Potency [13]: inactive; Potency [20]: inactive

Question: For `Cc1cc2nc(NCCCO)n(CC(=O)c3cc(C(C)(C)C)c(O)c(C(C)(C)C)c3)c2cc1C`, which Potency [1] is on record?
Answer: inactive

Question: What about the Potency [2] of the same compound?
Answer: inactive

Question: And the outcome [3]?
Answer: inactive

Question: What about the Potency [4] of the same compound?
Answer: 8.17 µM (active)

Question: What about the Potency [6] of the same compound?
Answer: inactive

Question: And the Potency [7]?
Answer: inactive

Question: What about the Potency [8] of the same compound?
Answer: inactive

Question: What about the Potency [9] of the same compound?
Answer: inactive

Question: And the Potency [11]?
Answer: inactive

Question: What about the Potency [15] of the same compound?
Answer: inactive

Question: What about the Potency [17] of the same compound?
Answer: inactive

Question: What about the Potency [18] of the same compound?
Answer: inactive

Question: What about the Potency [12] of the same compound?
Answer: inactive

Question: And the Potency [13]?
Answer: inactive

Question: What about the Potency [14] of the same compound?
Answer: inactive

Question: What about the Potency [19] of the same compound?
Answer: inactive

Question: What about the Potency [20] of the same compound?
Answer: inactive

Question: Which Potency [2] does the source give for `COc1cc(N2CCN(C(C)=O)CC2)ccc1Nc1ncc(Cl)c(Nc2ccc(N3CCN(C(C)=O)CC3)cc2OC)n1` here?
Answer: inactive

Question: And the outcome [3]?
Answer: inactive

Question: What about the Potency [4] of the same compound?
Answer: 8.17 µM (active) and 16.6 µM (active)

Question: What about the Potency [5] of the same compound?
Answer: 6.49 µM (active) and 13.2 µM (active)

Question: What about the Potency [6] of the same compound?
Answer: inactive

Question: And the Potency [7]?
Answer: inactive

Question: And the Potency [8]?
Answer: inactive

Question: And the Potency [9]?
Answer: inactive

Question: And the Potency [10]?
Answer: inactive

Question: And the Potency [16]?
Answer: inactive

Question: And the Potency [15]?
Answer: inactive

Question: And the Potency [12]?
Answer: inactive

Question: What does the source list for `COc1c(N2CC3CCCNC3C2)c(F)cc2c(=O)c(C(=O)O)cn(C3CC3)c12` (configuration not stated)?
Answer: Potency [2]: inactive; outcome [3]: inactive; Potency [4]: inactive; Potency [5]: inactive; Potency [8]: inactive; Potency [9]: inactive; Potency [10]: inactive; Potency [16]: inactive; Potency [11]: inactive; Potency [15]: inactive; Potency [17]: inactive; Potency [18]: inactive; Potency [12]: inactive; Potency [13]: inactive; Potency [14]: inactive; Potency [19]: inactive; Potency [20]: inactive

Question: For `CS(=O)(=O)c1ccc(-c2cn3ccccc3n2)cc1`, which Potency [16] is on record?
Answer: 10 µM (active)

Question: And the Potency [11]?
Answer: 6.31 µM (active)

Question: And the Potency [17]?
Answer: 12.6 µM (active)

Question: And the Potency [18]?
Answer: 17.8 µM (active)

Question: And the Potency [12]?
Answer: 7.08 µM (active)

Question: And the Potency [13]?
Answer: 7.94 µM (active)

Question: What about the Potency [14] of the same compound?
Answer: 17.8 µM (active)

Question: And the Potency [19]?
Answer: 8.91 µM (active)

Question: And the Potency [20]?
Answer: 7.94 µM (active)
